Assay results published in the supplement of paper PMC8728848.
Shown is part of a subset that was picked to be rich in the strongest signals.

Experiments:
Assay in all cases: glycan array binding signal (z-score within array); higher = stronger binding
Settings in all cases: glycan notation: IUPAC condensed, linker removed
[1] = biological target: Fuc(a1-2)Gal(b1-3)GalNAc(a1-3)[Fuc(a1-2)]Gal(b1-4)Glc
Procedure, shortened: (§1)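 Negative Z-scores can be read as non-binding. The Z-score is calculated within each array and then averaged across arrays of one protein sequence at different concentrations or buffers and across linkers. Arrays, 3228 in all, were curated from the Consortium for Functional Glycomics database and kept only where the protein sequence was available.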

[2] = biological target: Fuc(a1-2)Gal(b1-4)GlcNAc(b1-3)[Fuc(a1-3)[Gal(b1-4)]GlcNAc(b1-6)]Gal(b1-4)Glc
Procedure, shortened: as §1

[3] = biological target: Fuc(a1-2)Gal(b1-4)[Fuc(a1-3)]GlcNAc(b1-3)[Neu5Ac(a2-6)Gal(b1-4)GlcNAc(b1-6)]Gal(b1-4)Glc
Procedure, shortened: as §1

[4] = biological target: Fuc(a1-2)[Gal(a1-3)]Gal(b1-3)GlcNAc
Procedure, shortened: as §1

[5] = biological target: Fuc(a1-2)[Gal(a1-3)]Gal(b1-4)GlcNAc(b1-6)GalNAc
Procedure, shortened: as §1

[6] = biological target: Fuc(a1-2)[GalNAc(a1-3)]Gal(b1-3)GalNAc(b1-3)Gal(a1-4)Gal(b1-4)Glc
Procedure, shortened: as §1

[7] = biological target: Gal(a1-3)Gal(b1-4)GlcNAc(b1-2)Man
Procedure, shortened: as §1

[8] = biological target: Gal(b1-3)GlcNAc(b1-3)Gal(b1-4)GlcNAc
Procedure, shortened: as §1

[9] = biological target: Gal(b1-4)GlcNAc(b1-3)Gal(b1-3)GalNAc
Procedure, shortened: as §1

[10] = biological target: Gal(b1-4)GlcNAc(b1-3)Gal(b1-4)GlcNAc(b1-3)Gal(b1-4)GlcNAc(b1-2)Man(a1-3)[Gal(b1-4)GlcNAc(b1-3)Gal(b1-4)GlcNAc(b1-3)Gal(b1-4)GlcNAc(b1-2)Man(a1-6)]Man(b1-4)GlcNAc(b1-4)[Fuc(a1-6)]GlcNAc
Procedure, shortened: as §1

[11] = biological target: Gal(b1-4)GlcNAc(b1-3)Gal(b1-4)GlcNAc(b1-3)Gal(b1-4)GlcNAc(b1-2)[Gal(b1-4)GlcNAc(b1-3)Gal(b1-4)GlcNAc(b1-3)Gal(b1-4)GlcNAc(b1-6)]Man(a1-6)[Gal(b1-4)GlcNAc(b1-3)Gal(b1-4)GlcNAc(b1-3)Gal(b1-4)GlcNAc(b1-2)Man(a1-3)]Man(b1-4)GlcNAc(b1-4)[Fuc(a1-6)]GlcNAc
Procedure, shortened: as §1

[12] = biological target: Gal(b1-4)GlcNAc(b1-3)Gal(b1-4)GlcNAc(b1-3)Gal(b1-4)GlcNAc(b1-3)Gal(b1-4)GlcNAc(b1-2)Man(a1-3)[Gal(b1-4)GlcNAc(b1-3)Gal(b1-4)GlcNAc(b1-3)Gal(b1-4)GlcNAc(b1-3)Gal(b1-4)GlcNAc(b1-2)Man(a1-6)]Man(b1-4)GlcNAc(b1-4)GlcNAc
Procedure, shortened: as §1

[13] = biological target: Gal(b1-4)GlcNAc(b1-3)Gal(b1-4)GlcNAc(b1-3)Gal(b1-4)GlcNAc(b1-3)Gal(b1-4)GlcNAc(b1-2)Man(a1-3)[Gal(b1-4)GlcNAc(b1-3)Gal(b1-4)GlcNAc(b1-3)Gal(b1-4)GlcNAc(b1-3)Gal(b1-4)GlcNAc(b1-2)Man(a1-6)]Man(b1-4)GlcNAc(b1-4)[Fuc(a1-6)]GlcNAc
Procedure, shortened: as §1

[14] = biological target: Gal(b1-4)GlcNAc(b1-3)Gal(b1-4)GlcNAc(b1-3)Gal(b1-4)GlcNAc(b1-3)Gal(b1-4)GlcNAc(b1-2)[Gal(b1-4)GlcNAc(b1-3)Gal(b1-4)GlcNAc(b1-3)Gal(b1-4)GlcNAc(b1-3)Gal(b1-4)GlcNAc(b1-6)]Man(a1-6)[Gal(b1-4)GlcNAc(b1-3)Gal(b1-4)GlcNAc(b1-3)Gal(b1-4)GlcNAc(b1-3)Gal(b1-4)GlcNAc(b1-2)Man(a1-3)]Man(b1-4)GlcNAc(b1-4)[Fuc(a1-6)]GlcNAc
Procedure, shortened: as §1

[15] = biological target: Gal(b1-4)GlcNAc(b1-3)Gal(b1-4)GlcNAc(b1-3)Gal(b1-4)GlcNAc(b1-3)Gal(b1-4)GlcNAc(b1-3)Gal(b1-4)GlcNAc(b1-2)Man(a1-3)[Gal(b1-4)GlcNAc(b1-3)Gal(b1-4)GlcNAc(b1-3)Gal(b1-4)GlcNAc(b1-3)Gal(b1-4)GlcNAc(b1-3)Gal(b1-4)GlcNAc(b1-2)Man(a1-6)]Man(b1-4)GlcNAc(b1-4)GlcNAc
Procedure, shortened: as §1

[16] = biological target: Gal(b1-4)GlcNAc(b1-3)Gal(b1-4)GlcNAc(b1-3)Gal(b1-4)GlcNAc(b1-3)Gal(b1-4)GlcNAc(b1-3)Gal(b1-4)GlcNAc(b1-2)Man(a1-3)[Gal(b1-4)GlcNAc(b1-3)Gal(b1-4)GlcNAc(b1-3)Gal(b1-4)GlcNAc(b1-3)Gal(b1-4)GlcNAc(b1-3)Gal(b1-4)GlcNAc(b1-2)Man(a1-6)]Man(b1-4)GlcNAc(b1-4)[Fuc(a1-6)]GlcNAc
Procedure, shortened: as §1

[17] = biological target: Gal(b1-4)GlcNAc(b1-3)Gal(b1-4)GlcNAc(b1-3)Gal(b1-4)GlcNAc(b1-3)Gal(b1-4)GlcNAc(b1-3)Gal(b1-4)GlcNAc(b1-2)[Gal(b1-4)GlcNAc(b1-3)Gal(b1-4)GlcNAc(b1-3)Gal(b1-4)GlcNAc(b1-3)Gal(b1-4)GlcNAc(b1-3)Gal(b1-4)GlcNAc(b1-6)]Man(a1-6)[Gal(b1-4)GlcNAc(b1-3)Gal(b1-4)GlcNAc(b1-3)Gal(b1-4)GlcNAc(b1-3)Gal(b1-4)GlcNAc(b1-3)Gal(b1-4)GlcNAc(b1-2)Man(a1-3)]Man(b1-4)GlcNAc(b1-4)[Fuc(a1-6)]GlcNAc
Procedure, shortened: as §1

[18] = biological target: Gal(b1-4)GlcNAc(b1-3)Gal(b1-4)GlcNAc(b1-3)Gal(b1-4)GlcNAc(b1-3)Gal(b1-4)GlcNAc(b1-3)Gal(b1-4)GlcNAc(b1-3)Gal(b1-4)GlcNAc(b1-2)Man(a1-3)[Gal(b1-4)GlcNAc(b1-3)Gal(b1-4)GlcNAc(b1-3)Gal(b1-4)GlcNAc(b1-3)Gal(b1-4)GlcNAc(b1-3)Gal(b1-4)GlcNAc(b1-3)Gal(b1-4)GlcNAc(b1-2)Man(a1-6)]Man(b1-4)GlcNAc(b1-4)GlcNAc
Procedure, shortened: as §1

[19] = biological target: Gal(b1-4)GlcNAc(b1-3)Gal(b1-4)GlcNAc(b1-3)[Gal(b1-4)GlcNAc(b1-3)Gal(b1-4)GlcNAc(b1-6)]GalNAc
Procedure, shortened: as §1

[20] = biological target: Gal3S(b1-4)Glc
Procedure, shortened: as §1

[21] = biological target: GalNAc(b1-3)Gal
Procedure, shortened: as §1

[22] = biological target: GalNAc(b1-4)GlcNAc6S
Procedure, shortened: as §1

[23] = biological target: Glc(a1-6)Glc(a1-6)Glc(a1-6)Glc
Procedure, shortened: as §1

[24] = biological target: GlcNAc(b1-2)Man(a1-3)[GlcNAc(b1-2)Man(a1-6)]Man(b1-4)GlcNAc(b1-4)GlcNAc
Procedure, shortened: as §1

[25] = biological target: GlcNAc(b1-3)Gal
Procedure, shortened: as §1

[26] = biological target: GlcNAc(b1-3)Gal(b1-4)GlcNAc(b1-3)Gal(b1-4)GlcNAc(b1-2)Man(a1-3)[GlcNAc(b1-3)Gal(b1-4)GlcNAc(b1-3)Gal(b1-4)GlcNAc(b1-2)Man(a1-6)]Man(b1-4)GlcNAc(b1-4)GlcNAc
Procedure, shortened: as §1

[27] = biological target: GlcNAc(b1-3)Gal(b1-4)GlcNAc(b1-3)Gal(b1-4)GlcNAc(b1-3)Gal(b1-4)GlcNAc(b1-3)Gal(b1-4)GlcNAc(b1-2)Man(a1-3)[GlcNAc(b1-3)Gal(b1-4)GlcNAc(b1-3)Gal(b1-4)GlcNAc(b1-3)Gal(b1-4)GlcNAc(b1-3)Gal(b1-4)GlcNAc(b1-2)Man(a1-6)]Man(b1-4)GlcNAc(b1-4)GlcNAc
Procedure, shortened: as §1

[28] = biological target: GlcNAc(b1-3)Gal(b1-4)GlcNAc(b1-3)Gal(b1-4)GlcNAc(b1-3)Gal(b1-4)GlcNAc(b1-3)Gal(b1-4)GlcNAc(b1-2)[GlcNAc(b1-3)Gal(b1-4)GlcNAc(b1-3)Gal(b1-4)GlcNAc(b1-3)Gal(b1-4)GlcNAc(b1-3)Gal(b1-4)GlcNAc(b1-6)]Man(a1-6)[GlcNAc(b1-3)Gal(b1-4)GlcNAc(b1-3)Gal(b1-4)GlcNAc(b1-3)Gal(b1-4)GlcNAc(b1-3)Gal(b1-4)GlcNAc(b1-2)Man(a1-3)]Man(b1-4)GlcNAc(b1-4)[Fuc(a1-6)]GlcNAc
Procedure, shortened: as §1

[29] = biological target: Kdn(a2-3)Gal(b1-3)GalNAc
Procedure, shortened: as §1

[30] = biological target: Man(a1-3)[Man(a1-6)]Man
Procedure, shortened: as §1

[31] = biological target: Neu5Ac(a2-3)Gal(b1-3)[Neu5Ac(a2-6)]GalNAc
Procedure, shortened: as §1

[32] = biological target: Neu5Ac(a2-3)Gal(b1-4)[Fuc(a1-3)]GlcNAc(b1-6)[Neu5Ac(a2-3)Gal(b1-3)]GalNAc
Procedure, shortened: as §1

[33] = biological target: Neu5Ac(a2-3)GalNAc(b1-4)GlcNAc
Procedure, shortened: as §1

[34] = biological target: Neu5Ac(a2-6)Gal(b1-4)GlcNAc(b1-2)Man(a1-3)[Neu5Ac(a2-6)Gal(b1-4)GlcNAc(b1-2)Man(a1-6)]Man(b1-4)GlcNAc(b1-4)[Fuc(a1-6)]GlcNAc
Procedure, shortened: as §1

[35] = biological target: Neu5Ac(a2-6)Gal(b1-4)GlcNAc(b1-3)Gal(b1-4)GlcNAc
Procedure, shortened: as §1

[36] = biological target: Neu5Ac(a2-6)Gal(b1-4)GlcNAc(b1-6)GalNAc
Procedure, shortened: as §1

[37] = biological target: Neu5Ac(a2-6)Gal(b1-4)GlcNAc(b1-6)[Gal(b1-3)]GalNAc
Procedure, shortened: as §1

[38] = biological target: Neu5Gc(a2-3)Gal(b1-4)Glc
Procedure, shortened: as §1

[39] = biological target: Neu5Gc(a2-6)Gal(b1-4)GlcNAc
Procedure, shortened: as §1

[40] = biological target: Neu5Gc(a2-8)Neu5Gc(a2-3)Gal(b1-4)GlcNAc(b1-3)Gal(b1-4)GlcNAc
Procedure, shortened: as §1

B1: LSL-150 (Laetiporus sulphureus), Q7Z8V1 (protein)
chain: MTDIYIPPEGLYFRLLGFASRQVIFARNSPSPDVGLSPVNDQATDQYFSLIYGTGEHAGLYAIKSKATGKVLFSRRPAEPYVGQIDGDGRYPDNWFKIEPGKTYLSKYFRLVQPSTGTALVSRTHLQPYFWNHPQTEVFDDQYFTFLFEDHHHHHH
glycan array binding signal (z-score) [1]: -0.208 | glycan array binding signal (z-score) [2]: -0.2 | glycan array binding signal (z-score) [3]: -0.204 | glycan array binding signal (z-score) [4]: -0.206 | glycan array binding signal (z-score) [5]: -0.207 | glycan array binding signal (z-score) [6]: -0.209 | glycan array binding signal (z-score) [7]: -0.208 | glycan array binding signal (z-score) [8]: -0.124 | glycan array binding signal (z-score) [9]: -0.205 | glycan array binding signal (z-score) [10]: 5.23 | glycan array binding signal (z-score) [11]: 5.29 | glycan array binding signal (z-score) [12]: 5.88 | glycan array binding signal (z-score) [13]: 6.24 | glycan array binding signal (z-score) [14]: 6.23 | glycan array binding signal (z-score) [15]: 5.44 | glycan array binding signal (z-score) [16]: 6.16 | glycan array binding signal (z-score) [17]: 6.2 | glycan array binding signal (z-score) [18]: 5.13 | glycan array binding signal (z-score) [19]: 0.034 | glycan array binding signal (z-score) [20]: -0.196 | glycan array binding signal (z-score) [21]: -0.207 | glycan array binding signal (z-score) [22]: -0.203 | glycan array binding signal (z-score) [23]: -0.207 | glycan array binding signal (z-score) [24]: -0.205 | glycan array binding signal (z-score) [25]: -0.195 | glycan array binding signal (z-score) [26]: 0.937 | glycan array binding signal (z-score) [27]: 5.26 | glycan array binding signal (z-score) [28]: 7.09 | glycan array binding signal (z-score) [29]: -0.201 | glycan array binding signal (z-score) [30]: -0.2 | glycan array binding signal (z-score) [31]: -0.208 | glycan array binding signal (z-score) [32]: -0.203 | glycan array binding signal (z-score) [33]: -0.213 | glycan array binding signal (z-score) [34]: -0.208 | glycan array binding signal (z-score) [35]: -0.079 | glycan array binding signal (z-score) [36]: -0.203 | glycan array binding signal (z-score) [37]: -0.194 | glycan array binding signal (z-score) [38]: -0.205 | glycan array binding signal (z-score) [39]: -0.206 | glycan array binding signal (z-score) [40]: -0.196
